# Laboratory results taken from publication PMC8384837, “Expanding the binding specificity for RNA recognition by a PUF domain”.
# Residue numbers refer to the chain shown, from its start.
# Columns and labels:
# Assay in all cases: yeast three-hybrid, YBZ-1, SC-Leu-His + 0.5 mM 3-AT, 4 days
# Settings in all cases: tags: N-Gal4 AD-HA kept; label: inside an RPR1-promoter hybrid RNA with tandem MS2 sites; ssRNA
# PUM1 PUF domain R4-PWT = PUM1 PUF domain R4-PWT (Homo sapiens, UniProt Q14671 828-1176, N971P;H972W;Q975T)
# In short: (§1)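 Matching RNA elements and Pumilio-1 PUF domain libraries, randomized at the three base-contacting residues of every repeat, were co-expressed from a centromeric plasmid in strain YBZ-1 (LexA–MS2 coat fusion, HIS3 reporter). The repeat regions were PCR-amplified and Illumina-sequenced from cells grown four days on SC-Leu (input) or SC-Leu-His + 0.5 mM 3-AT (selection). The interaction score is the log change in variant frequency from input to selection. It is computed in log2, with a pseudocount of 1 for absent variants.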
# PUM1 PUF domain R3-TFL = PUM1 PUF domain R3-TFL (Homo sapiens, UniProt Q14671 828-1176, C935T;R936F;Q939L)
# In short: as §1
# PUM1 PUF domain R3-PWV = PUM1 PUF domain R3-PWV (Homo sapiens, UniProt Q14671 828-1176, C935P;R936W;Q939V)
# In short: as §1
# PUM1 PUF domain R3-SNP = PUM1 PUF domain R3-SNP (Homo sapiens, UniProt Q14671 828-1176, C935S;R936N;Q939P)
# In short: as §1
# PUM1 PUF domain R5-SRI = PUM1 PUF domain R5-SRI (Homo sapiens, UniProt Q14671 828-1176, C1007S;Q1011I)
# In short: as §1
# PUM1 PUF domain R6-SFA = target: T1, PUM1 PUF domain R6-SFA (Homo sapiens, UniProt Q14671 828-1176, N1043S;Y1044F;Q1047A)
# T1 sequence: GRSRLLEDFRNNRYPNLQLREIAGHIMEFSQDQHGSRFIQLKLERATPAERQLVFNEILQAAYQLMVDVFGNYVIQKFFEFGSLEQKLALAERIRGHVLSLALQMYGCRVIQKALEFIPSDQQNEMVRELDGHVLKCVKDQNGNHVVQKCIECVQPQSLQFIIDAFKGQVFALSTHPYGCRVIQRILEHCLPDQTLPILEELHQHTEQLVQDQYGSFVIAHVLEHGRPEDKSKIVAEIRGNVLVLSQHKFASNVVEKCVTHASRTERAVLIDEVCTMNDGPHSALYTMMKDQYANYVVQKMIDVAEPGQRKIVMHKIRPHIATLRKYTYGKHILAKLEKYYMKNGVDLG
# In short: as §1
# PUM1 PUF domain R3-ARL = PUM1 PUF domain R3-ARL (Homo sapiens, UniProt Q14671 828-1176, C935A;Q939L)
# In short: as §1
# PUM1 PUF domain R8-CHR = PUM1 PUF domain R8-CHR (Homo sapiens, UniProt Q14671 828-1176, N1122C;Y1123H;Q1126R)
# In short: as §1
# PUM1 PUF domain R6-IFL = target: T2, PUM1 PUF domain R6-IFL (Homo sapiens, UniProt Q14671 828-1176, N1043I;Y1044F;Q1047L)
# T2 sequence: T1 sequence with S216I, A220L
# In short: as §1
# PUM1 PUF domain R1-KER = PUM1 PUF domain R1-KER (Homo sapiens, UniProt Q14671 828-1176, S863K;R864E;Q867R)
# In short: as §1
# PUM1 PUF domain R1-RKS = PUM1 PUF domain R1-RKS (Homo sapiens, UniProt Q14671 828-1176, S863R;R864K;Q867S)
# In short: as §1
# PUM1 PUF domain R7-IMR = PUM1 PUF domain R7-IMR (Homo sapiens, UniProt Q14671 828-1176, S1079I;N1080M;E1083R)
# In short: as §1
# PUM1 PUF domain R7-RRY = PUM1 PUF domain R7-RRY (Homo sapiens, UniProt Q14671 828-1176, S1079R;N1080R;E1083Y)
# In short: as §1
# PUM1 PUF domain R3-GNE = PUM1 PUF domain R3-GNE (Homo sapiens, UniProt Q14671 828-1176, C935G;R936N;Q939E)
# In short: as §1
# PUM1 PUF domain R3-IYS = PUM1 PUF domain R3-IYS (Homo sapiens, UniProt Q14671 828-1176, C935I;R936Y;Q939S)
# In short: as §1
# PUM1 PUF domain R8-KKF = PUM1 PUF domain R8-KKF (Homo sapiens, UniProt Q14671 828-1176, N1122K;Y1123K;Q1126F)
# In short: as §1
# PUM1 PUF domain R5-FRQ = PUM1 PUF domain R5-FRQ (Homo sapiens, UniProt Q14671 828-1176, C1007F)
# In short: as §1
# PUM1 PUF domain R5-GWW = PUM1 PUF domain R5-GWW (Homo sapiens, UniProt Q14671 828-1176, C1007G;R1008W;Q1011W)
# In short: as §1
# PUM1 PUF domain R1-RQN = PUM1 PUF domain R1-RQN (Homo sapiens, UniProt Q14671 828-1176, S863R;R864Q;Q867N)
# In short: as §1
sequence,measurement,setting,value
GGCUAGAACUAGUGGAUCCCCCGGCGCCCGGCGGCUCGAGCCCGGGUAAGUGUACAUAGUCUGCAUGCCGCCGGGCGCCAUGCCUGCAGGUCGACUCUAGAAAACAUG,binding signal,PUM1 PUF domain R4-PWT,5.24 log2 enrichment (interaction score)
GGCUAGAACUAGUGGAUCCCCCGGCGCCCGGCGGCUCGAGCCCGGGUAAGUGUAAAUAGUCUGCAUGCCGCCGGGCGCCAUGCCUGCAGGUCGACUCUAGAAAACAUG,binding signal,PUM1 PUF domain R3-TFL,2.81 log2 enrichment (interaction score)
same,binding signal,PUM1 PUF domain R3-PWV,3.63 log2 enrichment (interaction score)
same,binding signal,PUM1 PUF domain R3-SNP,2.72 log2 enrichment (interaction score)
same,binding signal,PUM1 PUF domain R5-SRI,2.73 log2 enrichment (interaction score)
same,binding signal,PUM1 PUF domain R6-SFA,3.38 log2 enrichment (interaction score)
same,binding signal,PUM1 PUF domain R3-ARL,3.6 log2 enrichment (interaction score)
same,binding signal,PUM1 PUF domain R8-CHR,2.18 log2 enrichment (interaction score)
GGCUAGAACUAGUGGAUCCCCCGGCGCCCGGCGGCUCGAGCCCGGGUAAGUGAAAAUAGUCUGCAUGCCGCCGGGCGCCAUGCCUGCAGGUCGACUCUAGAAAACAUG,binding signal,PUM1 PUF domain R6-IFL,7.28 log2 enrichment (interaction score)
GGCUAGAACUAGUGGAUCCCCCGGCGCCCGGCGGCUCGAGCCCGGGUAAGUGUAAAUUGUCUGCAUGCCGCCGGGCGCCAUGCCUGCAGGUCGACUCUAGAAAACAUG,binding signal,PUM1 PUF domain R1-KER,3.72 log2 enrichment (interaction score)
same,binding signal,PUM1 PUF domain R1-RKS,4.69 log2 enrichment (interaction score)
GGCUAGAACUAGUGGAUCCCCCGGCGCCCGGCGGCUCGAGCCCGGGUAAGUUUAAAUAGUCUGCAUGCCGCCGGGCGCCAUGCCUGCAGGUCGACUCUAGAAAACAUG,binding signal,PUM1 PUF domain R7-IMR,2.21 log2 enrichment (interaction score)
same,binding signal,PUM1 PUF domain R7-RRY,3.87 log2 enrichment (interaction score)
GGCUAGAACUAGUGGAUCCCCCGGCGCCCGGCGGCUCGAGCCCGGGUAAGUCUAAAUAGUCUGCAUGCCGCCGGGCGCCAUGCCUGCAGGUCGACUCUAGAAAACAUG,binding signal,PUM1 PUF domain R7-RRY,3.51 log2 enrichment (interaction score)
GGCUAGAACUAGUGGAUCCCCCGGCGCCCGGCGGCUCGAGCCCGGGUAAGUGUAAGUAGUCUGCAUGCCGCCGGGCGCCAUGCCUGCAGGUCGACUCUAGAAAACAUG,binding signal,PUM1 PUF domain R3-GNE,2.22 log2 enrichment (interaction score)
same,binding signal,PUM1 PUF domain R3-IYS,4.72 log2 enrichment (interaction score)
GGCUAGAACUAGUGGAUCCCCCGGCGCCCGGCGGCUCGAGCCCGGGUAAGCGUAAAUAGUCUGCAUGCCGCCGGGCGCCAUGCCUGCAGGUCGACUCUAGAAAACAUG,binding signal,PUM1 PUF domain R8-KKF,3 log2 enrichment (interaction score)
same,binding signal,PUM1 PUF domain R8-CHR,4.19 log2 enrichment (interaction score)
GGCUAGAACUAGUGGAUCCCCCGGCGCCCGGCGGCUCGAGCCCGGGUAAGUGUCAAUAGUCUGCAUGCCGCCGGGCGCCAUGCCUGCAGGUCGACUCUAGAAAACAUG,binding signal,PUM1 PUF domain R5-FRQ,2.71 log2 enrichment (interaction score)
GGCUAGAACUAGUGGAUCCCCCGGCGCCCGGCGGCUCGAGCCCGGGUAAGUGUUAAUAGUCUGCAUGCCGCCGGGCGCCAUGCCUGCAGGUCGACUCUAGAAAACAUG,binding signal,PUM1 PUF domain R5-GWW,6.66 log2 enrichment (interaction score)
GGCUAGAACUAGUGGAUCCCCCGGCGCCCGGCGGCUCGAGCCCGGGUAAGUGUAAUUAGUCUGCAUGCCGCCGGGCGCCAUGCCUGCAGGUCGACUCUAGAAAACAUG,binding signal,PUM1 PUF domain R3-ARL,1.22 log2 enrichment (interaction score)
GGCUAGAACUAGUGGAUCCCCCGGCGCCCGGCGGCUCGAGCCCGGGUAAGUGUAAAUCGUCUGCAUGCCGCCGGGCGCCAUGCCUGCAGGUCGACUCUAGAAAACAUG,binding signal,PUM1 PUF domain R1-RQN,4.56 log2 enrichment (interaction score)
